# Bioassay records from PubChem.
# AMA1-RON2 inh = AMA1-RON2 (P. falciparum) interaction inhibition; AlphaScreen AMA1-biotinylated RON2 peptide binding; Potency, µM (series often up to 58.2 µM), for inactives: at the top dose activity change, negative = inhibition, hits mostly inhibitors; AID 720542; 360,000 compounds, 0.2% hits;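 also: potency is read from the fitted curve at half-maximal effect; 0% = vehicle wells and -100% = peptide control; nearly all actives have a fitted effect of over 45% in size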
#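 AMA1 (3D7) with his tag at 25 nM final met compounds first, then biotinylated RON2 peptide at 25 nM; detection used donor plus acceptor beads, 10 µg/mL apiece, read by AlphaScreen after 30 min at room temperature.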
# Pf growth 48h = inhibits P. falciparum growth in the first generation, 48 h | Potency, µM (series often up to 28.7 µM), for the others: at the highest dose activity change, negative = inhibition, hits mostly inhibitors | 310,000 compounds, 5.9% hits | P. falciparum luciferase growth in erythrocytes, 48 h; also: potency is read from the fitted curve at half-maximal effect; % is scaled to controls: 0 for no effect and ±100 for the full control effect
#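 Luminescence readout; reporter = integrated firefly luciferase in P. falciparum. RBC culture at 2% hematocrit, 0.1% parasitemia final, 37 C/5% CO2; decreased signal taken as growth inhibition.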
# Shiga toxin inh = inhibitors of Shiga toxin in Vero cells | 290,000 compounds, 9.2% hits | Vero cells, Shiga toxin protein synthesis inhibition reporter | inhibition, % at 38.7 µM | AID 2315; in the data active = inhibition mostly above about 28%, no sharp cut-off; inactive = mostly below about 43%; also: 0% is about no effect
# CHX counter = counter-screen for Shiga toxin inhibitors: cycloheximide protein synthesis inhibition. cell reporter, cycloheximide protein synthesis inhibition counterscreen. max response, %. 300,000 compounds, 12% hits; in the data active = max response mostly above about 13%, no sharp cut-off; inactive = mostly below about 14%; also: read at 38.3 µM for the half of the compounds with a filed dose; 0% is about no effect
# Pf growth 96h = P. falciparum growth inhibition at 96 hour, primary screen for plastid delayed-death inhibitors. Potency, µM (doses to about 28.7 µM), for the others: at the top dose activity change, negative = inhibition, hits mostly inhibitors. P. falciparum luciferase reporter growth, 96 h. 320,000 compounds, 6.9% hits; also: potency is read from the fitted curve at half-maximal effect; % is scaled to controls: 0 for no effect and ±100 for the full control effect
#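 Two-generation exposure (96 h) targets delayed-death phenotype. Reporter parasites carrying integrated firefly luciferase, in red cells at 2% hematocrit and 0.05% parasitemia final, kept at 37 C, 5% CO2; luminescence loss indicates inhibition.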
# HCV inh = inhibitors of hepatitis C virus infection | Potency, µM (highest dose often 41.8 µM), without a hit: top-dose activity change, negative = inhibition, actives largely listed as inhibitors | Huh7.5.1 HCVcc-Cre infection, luciferase reporter, 44 h | 340,000 compounds, 3.4% hits | AID 651820; also: potency is read from the fitted curve at half-maximal effect; % is scaled to controls: 0 for no effect and ±100 for the full control effect
#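 Seed cells (1,000/well) for 4 h; treat with compound and infect with HCVcc-Cre, moi about 0.5. Incubate 44 h, then detect luciferase activity.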
# Starred values were filed as active, the others as inactive; i = inactive; ? = inconclusive; . = no result given; [ ] = another dose, or the depositor's remark. Rows were chosen to be rich in hits. Some 21% of all compounds tested hit in one or more screens of this group. Unless noted, calls follow the shape of the dose curve; as a rule, active = well fitted curve in the direction sought with a large enough effect; inconclusive = small, poorly fitted or top-dose-only effect, or another doubt; inactive = no such curve, though single readings can be large; an effect the other way counts as inactive or inconclusive.
SMILES,AMA1-RON2 inh,Pf growth 48h,Shiga toxin inh,CHX counter,Pf growth 96h,HCV inh
O=C(N/N=C/c1ccc(OC(=O)c2ccccc2)cc1)c1cccc(O)c1,2%,?,39,33,-13%,9%
COC(=O)[C@]1(C)N[C@H](CN(C)C(=O)Nc2ccc(C)cc2)[C@@H]2C(=O)N(Cc3ccccc3)C(=O)[C@@H]21,4%,.,.,.,.,2.8µM*
CCCNC(=O)N1CCN(S(=O)(=O)c2ccc3c(c2)OCCO3)CC1,-10%,?,.,.,-19%,-7%
O=C(Cn1cc(C(F)(F)F)cc(Cl)c1=O)NC1CCS(=O)(=O)C1 (stereo not drawn),-3%,-1%,.,.,?,-11%
Cc1nc(Nc2ccccc2)c2oc3ccc(Cl)cc3c2n1,4%,?,43*,18*,?,-27%
Cc1cc(C)cc(N2C(=O)CSC2c2ccccn2)c1 (stereo not drawn),10%,?,-4,3,0%,11%
COCCNC(=O)C1CC(c2ccc([N+](=O)[O-])cc2)=NO1 (stereo not drawn),7%,4%,-4,-4,8%,25%
COc1ccc2oc(C(=O)Nc3ccccn3)c(C)c2c1,-7%,116%,66*,57*,0%,-1%
COc1cccc(S(=O)(=O)N2CCN(Cc3ccc4c(c3)OCO4)CC2)c1,-13%,14%,-15,1,?,.
O=C(O)CCCC(=O)OCCCCc1cccs1,8%,18%,-17,-7,5.2µM*,-4%
CCC(c1nnnn1C(C)(C)CC)N(CCCN1CCOCC1)Cc1cc2cccc(C)c2[nH]c1=O (stereo not drawn),23%,.,-1,6,?,12%
O=C(c1cccc(S(=O)(=O)N2CCCC2)c1)N1CCN(Cc2ccccc2)CC1,11%,?,.,.,?,-9%
O=C1NC[C@H](CCCCN2C[C@H](Cc3ccc(O)cc3)N(CCc3ccccc3)C(=O)C2=O)N(CCC2CCCCC2)C1=O,20%,.,.,.,.,.
CCOc1ccccc1-c1nnc2n1N=C(c1ccc(OC)c(OC)c1)CS2,.,.,-13,2,.,.
CCC/C=C/c1ccc(CN2C(CC(C)C)C(=O)N(Cc3cn(Cc4ccco4)nn3)CCS2(=O)=O)cc1 (stereo not drawn),3%,.,.,.,.,.
O=C(COc1cccc(C(F)(F)F)c1)Nc1ccccc1N1CCCCC1,13%,10µM*,.,.,?,-13%
COc1ccc(C(=O)c2sc(Nc3ccccc3)nc2N)cc1,25%,?,28,41*,?,-4%
Cn1c(CN2CCCCC2)nc2cc(NC(=O)c3ccc(F)cc3)ccc21,53%,25%,24,34*,?,10µM*
COc1ccc(-n2c(C)cc(C(=O)CN3C(=O)c4ccccc4C3=O)c2C)cc1,-25%,1%,40,20*,?,-13%
CC(=O)N1CCC(C(=O)Nc2cc(S(=O)(=O)N3CCCCC3)ccc2C)CC1,18%,.,.,.,.,.
CC1(Cc2ccc(F)c(Cl)c2)C(=O)Nc2c(Cl)cccc21 (stereo not drawn),-2%,.,.,.,.,.
Cc1cc(C)c(NC(=O)CN2C(=O)NC3(CCCCC3)C2=O)c(Cl)c1,7%,0%,20,-3,13µM*,8%
CCCCN=C1NN=C(c2ccc(C)c(C)c2)CS1,46%,?,87*,44*,?,?
COc1ccc(CN(C)C[C@@H]2OCc3cnnn3CCCC(=O)N([C@H](C)CO)C[C@H]2C)cc1,-4%,.,.,.,.,.
CN(C)C(CNc1ccc(C(F)(F)F)cc1[N+](=O)[O-])c1ccccc1 (stereo not drawn),14µM*,?,-7,1,-28%,-3%
SMILES,AMA1-RON2 inh,Pf growth 48h,Shiga toxin inh,CHX counter,Pf growth 96h,HCV inh
CCc1ccc(N(C(=O)CCC(=O)Nc2cc(C)on2)C(C(=O)NC2CCCC2)c2ccco2)cc1 (stereo not drawn),1%,?,2,-2,?,?
CCc1nn2cc(C(=O)c3cc(Cl)ccc3O)cnc2c1-c1ccc(F)cc1,-22%,6.6µM*,-29,-2,?,?
CCOc1cc(/C=N/Nc2cccc(C(=O)O)c2)ccc1OC(=O)c1ccccc1,?,129%,186*,61*,48%,2%
CC(=O)c1cccc(S(=O)(=O)N(Cc2cc3cc4c(cc3[nH]c2=O)OCCO4)CC2CCCO2)c1 (stereo not drawn),-17%,-14%,-7,-2,13µM*,0%
FC(F)Oc1ccc(-c2csc(NNC3=NCCCCC3)n2)cc1,19%,?,35,21*,?,?
CC1(C)CC(=O)C([N+](=O)[O-])=C(NCCCC(=O)O)C1,9%,17%,-11,8,0%,27%
COc1ccc(CN2CCNC(=O)C2CC(=O)N(C)C2CCOCC2)c(F)c1 (stereo not drawn),32%,27%,-17,-2,?,7%
CCC1C(=O)C[C@H]2CCN3C(=O)CCCC1C23 (stereo partly drawn),-2%,.,i,-6,.,10%
O=C(CCC1CCCC1)Nc1ccon1,-11%,17%,-2,7,.,13%
COc1ccc(CC(=O)N/N=C\c2cc(Br)c(O)c(Br)c2)cc1,29%,7%,-7,-4,?,0%
COc1ccc(/C=N\Nc2ncc(F)c(N3CCOCC3)n2)cc1OC,13%,?,73*,39*,?,6%
CC(C)(C)OC(=O)N1CCC(CNC(=O)c2ccc(F)cc2)CC1,-5%,1.7µM*,-12,-2,13%,0%
O=C(c1ccccn1)N(Cc1ccco1)C1(C(=O)NC2CCCC2)CCCCC1,17%,.,20,5,?,?
COCCNc1oc(Cc2cccc3ccccc23)nc1C#N,-9%,?,4,4,?,-10%
COc1ccc(Cc2c(O)[nH]c(=S)[nH]c2=O)cc1,0%,4%,-4,-4,0.37µM*,-7%
Cc1c(NC(=O)CN2CCN(c3ccc([N+](=O)[O-])cc3)CC2)c(=O)n(-c2ccccc2)n1C,-13%,-24%,-3,15,-19%,-26%
CCN=c1scc(-c2ccco2)n1/N=C/c1ccc(O)cc1,34%,.,69*,39*,?,?
CSc1ccc(C(=O)/C=C/c2ccc(N)cc2)cc1,-13%,187%,77*,55*,67%,-23%
Cc1ccc(S(=O)(=O)NCC(=O)OCc2nnc(-c3ccccc3)o2)cc1,5%,16%,6,-3,29%,6%
CCN(C(=O)CSc1nnc(Nc2cccc(C)c2C)s1)C1CCS(=O)(=O)C1 (stereo not drawn),-8%[11.6 µM],8.3µM*,-7,-4,-102%,22%
